Data as given in PubChem BioAssay.
“And” between values parts separate entries of the source, which are not always exact repeats. Identical values can stand only once. Values without a mark were called inactive. The source made the active and inactive calls. Cut-off read from the data, not from the text of the source: active = fold change permeability below about 0.7 or above about 1.3; inactive = in between.

Experiment: compounds altering in vitro BBB leakiness – cell-based, FITC-avidin fluorescence, HTS, primary screen (AID 1963498); note: test concentration not given here
Conditions: brain endothelial barrier, actives lie on both sides
For `CC(C)(C)NCC(O)c1ccccc1Cl` (stereo unspecified), the fold change permeability was 0.7 (active). For `CCCN(CCC)C1Cc2cc(OC)c(OC)cc2C1`, the fold change permeability was 0.8. For `Clc1ccc(CO/N=C(\Cn2ccnc2)c2ccc(Cl)cc2Cl)c(Cl)c1`, the fold change permeability was 1.6 (active). For `CN(C(=O)Cc1ccc(Cl)c(Cl)c1)C(CN1CCCC1)c1cccc(OCC(=O)O)c1` (stereo unspecified), the fold change permeability was 1.1. `O=C(N[C@H]1CN2CCC1CC2)c1c[nH]c2ccsc2c1=O` showed a fold change permeability of 0.9. With `CC(N)[C@H](O)c1ccc(O)c(O)c1` (stereo partly specified) the fold change permeability was 1. In the case of `c1ccc2c(c1)OCC(C1=NCCN1)O2` (stereo unspecified), the fold change permeability is reported as 2.1 (active). In the case of `NCC1(CC(=O)O)CCCCC1`, the fold change permeability is reported as 0.9. For `COc1ccc2c(c1OC)C(=O)O[C@H]2[C@@H]1c2cc3c(cc2CCN1C)OCO3`, the fold change permeability was 1.2. `C[N+](C)(C)CCOC(=O)CBr` showed a fold change permeability of 1. `CC(C)NP(=O)(NC(C)C)OP(=O)(NC(C)C)NC(C)C` showed a fold change permeability of 1.1. For `C[N+]1(C)C2CCC1CC(OC(=O)C(CO)c1ccccc1)C2` (stereo unspecified), the fold change permeability was 1.1. Compound `CCN1CCN(C(=O)Cc2ccc(Nc3ncc(F)c(Nc4ccc(C(=O)Nc5ccccc5Cl)cc4)n3)cc2)CC1` has a fold change permeability of 1.1. Work on `C[N+]1(C)CCOC(O)(c2ccc(-c3ccc(C4(O)C[N+](C)(C)CCO4)cc3)cc2)C1` (stereo unspecified) yielded a fold change permeability of 1.1. With `O=C(O)c1nn(Cc2ccc(Cl)cc2Cl)c2ccccc12` the fold change permeability was 1.9 (active). For `CCCN1CCC[C@@H]2Cc3[nH]ncc3C[C@H]21`, the fold change permeability was 0.9. `Cc1nnc2n1-c1sccc1C(c1ccccc1)=NC2` showed a fold change permeability of 1.1. `CCN(CC)c1ncnc2c1ncn2[C@@H]1O[C@H](COP(=O)(O)OP(=O)(O)C(Br)(Br)P(=O)(O)O)[C@@H](O)[C@H]1O` gave a fold change permeability of 1.1. For `CCCN(CCC)[C@@H]1CCc2cccc(O)c2C1`, the fold change permeability was 1.2. For `NC(N)=NOCC[C@H](N)C(=O)O`, the fold change permeability was 1 and 0.8. With `CC(C)[C@H]1CN[C@H](C(=O)O)[C@H]1CC(=O)O` the fold change permeability was 1.1. `CC(Cc1ccc(OCC(=O)O)cc1)NCC(O)c1cccc(Cl)c1` (stereo unspecified) showed a fold change permeability of 1. In the case of `O=C(N[C@H]1CN2CCC1CC2)c1ccc(Cl)cc1`, the fold change permeability is reported as 1.3 (active). `Cc1c2ccncc2c(C)c2c1[nH]c1ccccc12` gave a fold change permeability of 1.2. For `S=C(NC1CCCCC1)N1CCC(c2cnc[nH]2)CC1`, the fold change permeability was 1.6 (active). `CC(CCc1ccccc1)NC(C)C(O)c1ccc(O)cc1` (stereo unspecified) showed a fold change permeability of 0.8. For `Clc1ccc(C(c2ccc(Cl)cc2)n2cc[n+](CC(OCc3ccc(Cl)cc3Cl)c3ccc(Cl)cc3Cl)c2)cc1` (stereo unspecified), the fold change permeability was 1.3 (active). For `CCC1(c2ccc(N)cc2)CCC(=O)NC1=O` (stereo unspecified), the fold change permeability was 1. With `Clc1cnc(Oc2ccc(Oc3ncc(Cl)cc3Cl)cc2)c(Cl)c1` the fold change permeability was 1.4 (active). In the case of `CN(c1nc2ccccc2s1)C1CCN(C[C@H](O)COc2ccc(F)c(F)c2)CC1`, the fold change permeability is reported as 1.6 (active). In the case of `CC(C)(C)c1cc(C(C)(C)C)c2c(c1)C(O)(C(F)(F)F)C(=O)O2` (stereo unspecified), the fold change permeability is reported as 1.2. For `O=C(O)[C@@H]1CCN1`, the fold change permeability was 1. Work on `CC[N+](CC)(CC)CC` yielded a fold change permeability of 1.1. With `CN1CC[C@@]2(C)c3cc(O)ccc3N(C)C12` (stereo partly specified) the fold change permeability was 1.3 (active). Compound `C[N+]1(C)[C@@H]2CC[C@H]1CC(OC(=O)C(CO)c1ccccc1)C2` (stereo partly specified) has a fold change permeability of 1. For `COc1cc2c(c(OC)c1OC)-c1ccc(SC)c(=O)cc1[C@@H](NC(C)=O)CC2`, the fold change permeability was 1.7 (active).
